PubChem BioAssay (NCATS)
Records with an inconclusive call do not appear. Activity calls are given as the source filed them. Calls come from the whole dose curve; as a rule, active = well fitted curve in the direction sought with a large enough effect; inconclusive = small, poorly fitted or top-dose-only effect, or another doubt; inactive = no such curve, though single readings can be large; an effect the other way counts as inactive or inconclusive.

Experiments:
[1] = tested on: HACAT; assay: qHTS assay to identify novel small-molecules to repurpose for Merkel cell carcinoma treatment (AID 1296009); conditions: MCC and control cell lines, CellTiter-Glo viability, 72 h; note: nearly all actives have a fitted effect of over 60% in size; note: potency is the fitted concentration of half-maximal effect
Outline: (§1)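 qHTS format: cells treated with library compounds in DMSO across 8 (NPC) or 11 (MIPE) concentrations. Readout after 72 hr at 37 degree celsius was CellTiter-Glo luminescence.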

[2] = tested on: HEK293T; assay: as above; conditions: MCC and control cell lines, CellTiter-Glo viability, 72 h; at 44.8 µM (top of the series) unless noted
Outline: as §1

[3] = tested on: MCC-13; assay: as above; conditions: MCC and control cell lines, CellTiter-Glo viability, 72 h; series mostly up to 46 µM
Outline: as §1

[4] = tested on: MCC-26; assay: as above; conditions: MCC and control cell lines, CellTiter-Glo viability, 72 h; series mostly up to 46 µM
Outline: as §1

[5] = tested on: MKL-1; assay: as above; conditions: MCC and control cell lines, CellTiter-Glo viability, 72 h; series mostly up to 46 µM
Outline: as §1

[6] = tested on: MKL-2; assay: as above; conditions: MCC and control cell lines, CellTiter-Glo viability, 72 h; series mostly up to 46 µM
Outline: as §1

[7] = tested on: NIH3T3; assay: as above; conditions: MCC and control cell lines, CellTiter-Glo viability, 72 h; at 44.8 µM (top of the series) unless noted
Outline: as §1

[8] = tested on: UISO; assay: as above; conditions: MCC and control cell lines, CellTiter-Glo viability, 72 h; series mostly up to 46 µM
Outline: as §1

[9] = tested on: WaGa; assay: as above; conditions: MCC and control cell lines, CellTiter-Glo viability, 72 h; series mostly up to 46 µM
Outline: as §1

[10] = tested on: C33A; assay: Primary qHTS to identify gynecologic anti-cancer compounds using libraries of approved drugs and bioactive compounds (AID 1345084); conditions: Gynecologic cancer cell panel viability, ATPlite luminescence, 48 h; series mostly up to 57.5 µM; note: nearly all actives have a fitted effect of over 55% in size
Outline: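 Cell viability after 48 h drug treatment, ATPlite luminescence readout; five doses.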

[11] = at 44.8 µM (top of the series) unless noted

Measured: Potency

O=C1c2ccccc2C(=O)C1c1ccccc1
inactive: [1]; [11] | [2] | [3] | [4] | [5] | [6] | [7] | [8] | [9] | [10]

CN(C)CCOc1ccccc1Cc1ccccc1
inactive: [1]; [11] | [3] | [4] | [5] | [6] | [8] | [9] | [10]

CCCCS(=O)(=O)N[C@@H](Cc1ccc(OCCCCC2CCNCC2)cc1)C(=O)O
inactive: [1]; [11] | [3] | [4] | [5] | [6] | [7] | [8] | [9] | [10]

Cc1ncc(CSSCc2cnc(C)c(O)c2CO)c(CO)c1O
inactive: [1]; [11] | [2] | [3] | [4] | [5] | [6] | [8] | [9] | [10]

Nc1ccc(C(=O)O)cc1
inactive: [1]; [11] | [2] | [3] | [4] | [5] | [6] | [8] | [9] | [10]

CCOC(=O)OC(C)OC1=C(C(=O)Nc2ccccn2)N(C)S(=O)(=O)c2ccccc21 (stereo not drawn)
inactive: [1]; [11] | [2] | [3] | [4] | [5] | [6] | [8] | [9] | [10]

N[C@H](Cc1c[nH]c2ccccc12)C(=O)O
inactive: [1]; [11] | [2] | [3] | [4] | [5] | [6] | [9] | [10]

N[C@@H](CCC(=O)N[C@@H](CS)C(=O)NCC(=O)O)C(=O)O
inactive: [1]; [11] inactive [at 17.4 µM] | [3] | [4] | [5] | [6] | [7] inactive [at 17.4 µM] | [8] | [9] | [10]

Cc1cc(O)c(C(C)C)cc1Cl
inactive: [1]; [11] | [2] | [3] | [4] | [5] | [6] | [8] | [9] | [10]

Cc1c(N(C)CS(=O)(=O)O)c(=O)n(-c2ccccc2)n1C
inactive: [1]; [11] | [2] | [3] | [4] | [5] | [6] | [7] | [8] | [9] | [10]

O=c1[nH]c(=O)n([C@H]2CCCO2)cc1F
inactive: [1]; [11] | [2] | [3] | [4] | [5] | [6] | [8] | [9] | [10]

Cc1ccnc(NS(=O)(=O)c2ccc(N)cc2)n1
inactive: [1]; [11] | [2] | [3] | [4] | [5] | [6] | [8] | [9] | [10]

CCCCC1=NC2(CCCC2)C(=O)N1Cc1ccc(-c2ccccc2-c2nn[nH]n2)cc1
inactive: [1]; [11] | [2] | [3] | [4] | [5] | [6] | [8] | [9] | [10]

COc1ccc(OC)c(C(O)CNC(=O)CN)c1 (stereo not drawn)
inactive: [1]; [11] | [3] | [4] | [5] | [6] | [8] | [9] | [10]

CC(=O)OCC(=O)[C@@]12N=C(C)O[C@@H]1C[C@H]1[C@@H]3CCC4=CC(=O)C=C[C@]4(C)[C@H]3[C@@H](O)C[C@@]12C
inactive: [1]; [11] | [2] | [3] | [4] | [5] | [6] | [8] | [9] | [10]

NC(CS)C(=O)O (stereo not drawn)
inactive: [1]; [11] | [3] | [4] | [5] | [6] | [8] | [9] | [10]

CC(=O)CC(c1ccc([N+](=O)[O-])cc1)c1c(O)c2ccccc2oc1=O (stereo not drawn)
inactive: [1]; [11] | [3] | [4] | [5] | [6] | [8] | [9] | [10]

Cc1c(C(C)C)c(=O)n(-c2ccccc2)n1C
inactive: [1]; [11] | [2] | [3] | [4] | [5] | [6] | [8] | [9] | [10]

COc1cc(/C=C/C(=O)O[C@H]2CC[C@]34C[C@]35CC[C@]3(C)[C@@H]([C@H](C)CCC=C(C)C)CC[C@@]3(C)[C@@H]5CC[C@H]4C2(C)C)ccc1O
inactive: [1]; [11] | [3] | [4] | [5] | [6] | [8] | [9] | [10]

CC1(C)O[C@@H]2[C@@H](CO[C@@]3(COS(N)(=O)=O)OC(C)(C)O[C@@H]23)O1
inactive: [1]; [11] | [2] | [3] | [4] | [5] | [6] | [8] | [9] | [10]

CCC(C(=O)OCCN(CC)CC)c1ccccc1 (stereo not drawn)
inactive: [1]; [11] | [3] | [4] | [5] | [6] | [8] | [9] | [10]

Cc1nc2n(c(=O)c1CCN1CCC(c3noc4cc(F)ccc34)CC1)CCC[C@H]2O
inactive: [1]; at 17.4 µM (top of the series) | [1]; at 44.8 µM (top of the series) | [2] | [3] | [5] | [6] | [7] inactive [at 17.4 µM] | [8] | [9] | [10]

CC(O)(P(=O)(O)O)P(=O)(O)O
inactive: [1]; [11] | [2] | [3] | [4] | [5] | [8] | [9] | [10]

C[C@H](O)C(=O)Nc1c(I)c(C(=O)NC(CO)CO)c(I)c(C(=O)NC(CO)CO)c1I
inactive: [1]; [11] | [3] | [4] | [5] | [6] | [8] | [9] | [10]

COC(=O)CCc1ccc(OCC(O)CNC(C)C)cc1 (stereo not drawn)
inactive: [1]; [11] | [3] | [4] | [5] | [6] | [8] | [9] | [10]

C[C@H](CCC(=O)O)[C@H]1CC[C@H]2[C@@H]3C(=O)C[C@@H]4CC(=O)CC[C@]4(C)[C@H]3CC(=O)[C@]12C
inactive: [1]; [11] | [2] | [3] | [4] | [5] | [6] | [8] | [9] | [10]

COc1c2occc2c(OC)c2c(=O)cc(C)oc12
inactive: [1]; [11] | [3] | [4] | [5] | [6] | [8] | [9] | [10]

CN=C(NC#N)Nc1ccc(C2=NNC(=O)CC2C)cc1 (stereo not drawn)
inactive: [1]; [11] | [2] | [3] | [4] | [5] | [6] | [8] | [9] | [10]

CC1(C)O[C@@H]2C[C@H]3[C@@H]4CCC5=CC(=O)CC[C@]5(C)[C@@]4(F)[C@@H](O)C[C@]3(C)[C@]2(C(=O)CCl)O1
inactive: [1]; [11] | [3] | [4] | [5] | [6] | [8] | [9] | [10]

CCN(CCCCOC(=O)c1ccc(OC)c(OC)c1)C(C)Cc1ccc(OC)cc1 (stereo not drawn)
inactive: [1]; [11] | [3] | [4] | [5] | [6] | [8] | [9] | [10]

CCCCC(=O)O[C@]1(C(=O)CO)CC[C@H]2[C@@H]3CCC4=CC(=O)CC[C@]4(C)[C@H]3[C@@H](O)C[C@@]21C
inactive: [1]; [11] | [3] | [4] | [5] | [6] | [8] | [9] | [10]

Cc1cc2c(cc1CC(=O)c1sccc1S(=O)(=O)Nc1onc(C)c1Cl)OCO2
inactive: [1]; [11] | [2] | [3] | [4] | [5] | [6] | [8] | [9] | [10]

COC(=O)[C@@H]1CC2=CC(=O)CC[C@]2(C)[C@@]23O[C@@H]2C[C@@]2(C)[C@@H](CC[C@@]24CCC(=O)O4)[C@H]13
inactive: [1]; [11] | [3] | [4] | [5] | [6] | [7] | [8] | [9] | [10]

CN1[C@@H]2CC[C@H]1CC(OC(=O)c1c[nH]c3ccccc13)C2 (stereo partly drawn)
inactive: [1]; [11] | [2] | [3] | [4] | [5] | [6] | [7] | [8] | [9] | [10]

CC(C)(C)NC(=O)[C@@H]1CN(Cc2cccnc2)CCN1C[C@@H](O)C[C@@H](Cc1ccccc1)C(=O)N[C@H]1c2ccccc2C[C@H]1O
inactive: [1]; [11] | [2] | [3] | [4] | [5] | [6] | [8] | [9] | [10]

CN1CCN(C(c2ccccc2)c2ccccc2)CC1
inactive: [1]; [11] | [3] | [4] | [5] | [6] | [7] | [8] | [9] | [10]

CCCN1CCCC[C@H]1C(=O)Nc1c(C)cccc1C
inactive: [1]; [11] | [3] | [4] | [5] | [6] | [8] | [9] | [10]

NCCc1ccn[nH]1
inactive: [1]; [11] | [3] | [4] | [5] | [6] | [8] | [9] | [10]

CN1CCC[C@@H]1c1cccnc1
inactive: [1]; [11] | [3] | [5] | [6] | [8] | [9] | [10]

Cc1c(C)n(Cc2ccccc2)c2ccc(C(=O)OCCN(C)C)cc12
inactive: [1]; [11] | [3] | [4] | [5] | [8] | [9] | [10]

CC(=O)N/N=C/c1ccc([N+](=O)[O-])o1
inactive: [1]; [11] | [4] | [10]
active: [6] 6.68 µM | [9] 23.7 µM

CN(C)CC/C=C1\c2ccccc2Sc2ccc(Cl)cc21
inactive: [1]; [11] | [3] | [4] | [10]
active: [6] 11.9 µM

CCCC(=O)Nc1ccc(OCC(O)CNC(C)C)c(C(C)=O)c1 (stereo not drawn)
inactive: [1]; [11] | [3] | [4] | [5] | [6] | [8] | [9] | [10]

C=C1C(=C/C=C2\CCC[C@]3(C)[C@@H]([C@H](C)/C=C/[C@@H](O)C4CC4)CC[C@@H]23)C[C@@H](O)C[C@@H]1O
inactive: [1]; [11] | [3] | [4] | [10]

c1ccc(CNCCNCc2ccccc2)cc1
inactive: [1]; [11] | [3] | [4] | [5] | [8] | [9] | [10]
